Sampled rows, rich in hits. Any-hit rate of the full collection: about 0.97%.
MazEF act: activators of E. coli MazEF toxin-antitoxin RNase | P0AE70 | FAM/BHQ RNA-DNA oligo cleavage fluorescence, 5 h | activation, % at 20 µM | 350,000 tested, 0.32% active | AID 504720; in the data active means activation above about 50%
TcdB GH inh: blocks C. difficile toxin B glycohydrolase activity. P18177. TcdB glycohydrolase enzymatic assay, plate reader. inhibition, % at 9.99 µM. 350,000 tested, 0.24% active. AID 652162; in the data active means inhibition above about 10%
Rv3671c inh: Rv3671c (M. tuberculosis) protease inhibition; 320,000 tested, 0.048% active; AID 2606; P9WHR9; inhibition, % at 5.96 µM; in the data active means inhibition above about 38%;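 further: extracellular domain of Rv3671c used as enzyme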
RecA splice inh: Mtb RecA intein splicing inhibition; cell-free RecA intein splicing, fluorescence; inhibition, % (no concentration beside the values); 290,000 tested, 0.75% active; in the data active means inhibition above about 30%
Mtb UGM inh: Mtb UDP-galactopyranose mutase inhibition; P9WIQ1; purified UGM, fluorescence polarization probe displacement; inhibition, % at 10 µM; 320,000 tested, 0.06% active; AID 504406; in the data active means inhibition above about 10%, passing the limit was not always enough
Target sequence (P9WIQ1 whole entry, looked up): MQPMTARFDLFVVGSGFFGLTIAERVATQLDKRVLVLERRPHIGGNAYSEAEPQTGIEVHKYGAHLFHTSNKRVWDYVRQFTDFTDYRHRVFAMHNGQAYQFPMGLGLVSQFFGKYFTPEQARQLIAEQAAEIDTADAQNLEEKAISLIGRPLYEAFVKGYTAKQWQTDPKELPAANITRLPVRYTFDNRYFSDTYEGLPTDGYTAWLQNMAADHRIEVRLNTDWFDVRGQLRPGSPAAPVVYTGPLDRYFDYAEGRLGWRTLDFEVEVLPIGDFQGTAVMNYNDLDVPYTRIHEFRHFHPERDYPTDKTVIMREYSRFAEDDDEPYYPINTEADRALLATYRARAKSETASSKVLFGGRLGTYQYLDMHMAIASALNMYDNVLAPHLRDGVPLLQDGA
Mtb betalactam: beta-lactam sensitization of Mtb H37Rv | M. tuberculosis H37Rv growth with meropenem, percent inhibition | inhibition, % at 25 µM | 330,000 tested, 0.27% active | AID 434955; call rule not given here;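 further: growth measured after seven days incubation then overnight dye step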
Numbers stand for hits; - = inactive; ? = inconclusive; . = no result given.

SMILES	MazEF act	TcdB GH inh	Rv3671c inh	RecA splice inh	Mtb UGM inh	Mtb betalactam
O=C(COC(=O)c1cccc(Cl)c1)Nc1cc(S(=O)(=O)N2CCOCC2)ccc1N1CCOCC1	-	-	.	.	.	.
Cn1c(=O)[nH]c(=O)c2c1[nH]c(=S)n2Cc1ccc(Cl)cc1	-	13.8	-	-	-	-
O=C(Nc1ccccc1)c1nnsc1S(=O)c1ccc(Cl)cc1 (configuration not stated)	-	.	-	35.4	-	-
Cc1ccc(/C=C2/NC(=O)N(Cc3ccccc3F)C2=O)s1	86	.	-	-	-	-
COc1cc(OC)c(OC)cc1/C=C/c1ccnc2ccccc12	-	18.7	.	.	.	.
CCC(Sc1nc2ncccc2[nH]1)C(=O)NCCc1ccccc1 (configuration not stated)	-	-	-	-	-	-
NC(=O)c1c(NC(=O)C2COc3ccccc3O2)sc2c1CCN(Cc1ccccc1)C2 (configuration not stated)	257.9	-	-	-	19.3	-
CC=Cc1ccc2n(c1=O)C[C@@H]1[C@@H](CO)[C@H](C(=O)NC3CCCC3)N(Cc3nccs3)[C@H]21 (mixture of isomers)	.	-	.	.	.	.
CC(=O)N1[C@@H]2Cn3c(ccc(C4=CCCCC4)c3=O)[C@H]1[C@@H](C(=O)NCc1cc(F)cc(F)c1)[C@@H]2CO	.	-	.	.	.	.
CN(C)c1ccc(N=Cc2nc(-c3ccccc3)oc2O)cc1	245.9	.	-	-	14.8	-
COc1ccc(CN2CN=C(Nc3nc4ccccc4s3)NC2)cc1	62	.	-	-	-	-
COc1ccccc1CNC(=O)CNC(=O)N1CC(=O)Nc2ccccc21	-	11.3	-	-	-	-
Cc1cccc(C(=O)NNC(=O)c2ccccc2)c1	-	.	-	-	-	-
O=C(OCCN1C(=O)c2cccc3c(N4CCOCC4)ccc(c23)C1=O)c1cccc(Cl)c1	-	.	-	-	25	-
Cc1ccc(NC(=O)c2ccc(NCCN)c([N+](=O)[O-])c2)cc1	-	-	-	-	-	-
Oc1ccc(-c2nc(-c3ccc(O)c(O)c3)cs2)cc1	-	.	-	-	-	-
NC(=S)Nc1ccc2cn[nH]c2c1	-	-	-	-	-	-
Cc1ccc(C)c(-n2c3nc(=O)n(C)c(=O)c-3cc3ccccc32)c1	-	-	-	-	-	-
Nc1nc(N)c2cc(S(=O)(=O)c3ccc4ccccc4c3)ccc2n1	53.0	-	.	.	.	.
O=C(OCCN1C(=O)c2ccccc2C1=O)c1cc(S(=O)(=O)N2CCOCC2)ccc1Cl	-	.	-	-	-	-
C[C@H](CO)N1C[C@H](C)[C@@H](CN(C)S(=O)(=O)c2ccc(Cl)cc2)Oc2c(NC(=O)C3CCOCC3)cccc2C1=O	.	-	.	.	.	.
CO[C@H]1CN(C)C(=O)c2ccc(NC(=O)Nc3ccc(Cl)cc3)cc2OC[C@@H](C)N(C)C[C@H]1C	.	-	.	.	.	.
N=c1n(CC(=O)c2ccc([N+](=O)[O-])cc2)c2ccccc2n1Cc1ccccc1	328.6	.	-	-	-	?
O=c1[nH][nH]c(=O)c2c1[nH]c(=S)n2Cc1ccccc1	-	12	.	.	.	.
Cc1nnc(Sc2cc(NCCO)c([N+](=O)[O-])c3nonc23)s1	-	-	.	92.8	.	.
SMILES	MazEF act	TcdB GH inh	Rv3671c inh	RecA splice inh	Mtb UGM inh	Mtb betalactam
O=C(N=c1ccn(-c2nc3ccccc3nc2NS(=O)(=O)c2ccccc2)cc1)c1cccs1	413	-	-	-	-	-
C[C@H]1CN([C@@H](C)CO)S(=O)(=O)c2ccc(-c3cccc(F)c3)cc2O[C@H]1CN(C)C(=O)C1CC1	.	-	.	.	.	.
COc1ccc(-c2ccc3c(=O)cc(-c4ccsc4)oc3c2)cn1	70	-	-	.	-	-
Brc1ccc(/C=N/c2nc3ccccc3n2CCN2CCOCC2)cc1	-	.	-	-	17.0	-
CCCNC(=O)Nc1ccc2c(c1)C(=O)N(C)[C@H]1CC[C@H](CC(=O)NC3CCC3)O[C@@H]1CO2	.	14	.	.	.	.
Cc1ccc(C(=O)Nc2ccc(O)cc2C(=O)O)cc1C	-	19.8	-	-	-	-
COC(=O)C[C@@H]1CC[C@@H]2[C@@H](COc3ccc(NC(=O)Nc4c(C)noc4C)cc3C(=O)N2C)O1	.	-	.	.	.	.
C[C@@H]1CN([C@H](C)CO)C(=O)c2cc(NS(=O)(=O)c3cn(C)cn3)ccc2O[C@@H](C)CCCCO[C@H]1CN(C)S(=O)(=O)c1ccccc1	.	-	.	.	.	.
CC(C)OC(=O)/C(C#N)=C/c1ccc(-c2ccc(SC(F)F)cc2)o1	140	.	-	-	-	-
CCC(=O)N1[C@@H]2c3ccc(C4=CCCCC4)c(=O)n3C[C@H]1[C@H](CO)[C@H]2C(=O)N[C@H](C)c1ccccc1	.	-	.	.	.	.
C[C@@H]1CCCCO[C@@H](CN(C)C(=O)CCCN(C)C)[C@H](C)CN([C@H](C)CO)C(=O)c2cc(NC(=O)Nc3ccc(F)cc3)ccc2O1	.	-	.	.	.	.
Nc1nc(Nc2ccc(Cl)cc2)n[nH]1	-	.	-	-	-	-

Screening results as filed in PubChem.
